Test results reported in PubChem BioAssay AID743126 (The Scripps Research Institute Molecular Screening Center, 2013).
Hit rate of the full screen: of about 370,000 compounds, about 2,100 (0.57%) were called active. For the sample, actives were picked, then their nearest neighbours and some compounds at random. Values without a mark were called inactive.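 Rule for the calls: active = inhibition above mean plus 3 SD of compounds lying within the high and low control bounds (cut at about 19% in these data); inactive = the rest.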

Target: Group 3 secretory phospholipase A2 (Homo sapiens) (UniProt Q9NZ20)
Test: HGIII-sPLA2 enzyme inhibition – biochemical, QFRET, BODIPY PC-A2 liposome substrate, primary screen (AID 743126);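 note: 0% = median of test compound wells and 100% = no enzyme DMSO wells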
Conditions: QFRET BODIPY PC-A2 liposome hydrolysis, fluorescence; at 12.2 µM; stronger effect = higher value

Group 3 secretory phospholipase A2 (Homo sapiens), sequence (Q9NZ20 whole entry, looked up): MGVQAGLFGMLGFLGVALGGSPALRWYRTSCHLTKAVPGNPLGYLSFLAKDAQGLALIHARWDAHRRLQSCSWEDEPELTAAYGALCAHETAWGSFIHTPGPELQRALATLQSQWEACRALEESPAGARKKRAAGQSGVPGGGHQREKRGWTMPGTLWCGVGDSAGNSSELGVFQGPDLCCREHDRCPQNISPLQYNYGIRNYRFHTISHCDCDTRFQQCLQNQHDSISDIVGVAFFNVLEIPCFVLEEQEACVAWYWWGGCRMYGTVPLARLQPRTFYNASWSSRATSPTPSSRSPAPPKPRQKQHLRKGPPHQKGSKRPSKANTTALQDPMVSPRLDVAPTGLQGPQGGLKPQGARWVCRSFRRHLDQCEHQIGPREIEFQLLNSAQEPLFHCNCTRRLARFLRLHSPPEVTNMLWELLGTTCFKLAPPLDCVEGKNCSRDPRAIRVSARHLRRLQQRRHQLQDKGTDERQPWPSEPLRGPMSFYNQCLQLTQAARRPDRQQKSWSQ

Structure (SMILES) | inhibition
C=CCn1c(C23CC4CC(CC(C4)C2)C3)n[nH]c1=S | 23.5% (active)
CCOC(=O)N1CCN(C(=O)C[C@H]2C[C@@]3(C(=O)OC)C(=C[C@H](C(C)(C)C)O[C@@H]3C)N(Cc3ccc(Cl)cc3Cl)C2=O)CC1 | -6.16%
COc1ccc(N2CCN(CCNS(=O)(=O)c3ccc([N+](=O)[O-])cc3)CC2)cc1 | -4.09%
COc1cc(NC(=O)C2CCCN(S(=O)(=O)c3ccc(C(C)(C)C)cc3)C2)cc(OC)c1 (configuration not stated) | 2.94%
O=C(NNc1cc(Cl)cc(Cl)c1)c1c(F)cccc1Cl | 3.94%
CCCCn1c(=S)[nH]c2ncccc2c1=O | 2.69%
CCCCCOC(=O)c1ccc(N2C(=O)C3C4C=CC(C4)C3C2=O)cc1 (configuration not stated) | -15.1%
O=S1(=O)c2c(cccc2N2CC[C@H](O)C2)O[C@@H]2CCN1C2 | 4.99%
COC(=O)c1cc(S(=O)(=O)N2CCN(c3ccccc3C)CC2)cn1C | 1.56%
COc1ccc(N2CCN(CCNS(=O)(=O)c3ccc(C(C)(C)C)cc3)CC2)cc1 | -8.25%
COc1ccc(/C=C2\CC3(OC(C)=O)CCCN2C3)cc1 (configuration not stated) | 2.59%
Cc1ccc(-n2c(COc3ccccc3)nnc2SCC(=O)Nc2ccc3c(c2)OCCO3)cc1 | -18.3%
CC(C)CNC(=O)OCc1cn(Cc2ccc(F)cc2)nn1 | 1.52%
COC1=C[C@H](C(=O)NCCNC(C)=O)[C@H](C)[C@@H](c2ccccc2)CC1=O | -0.85%
Cc1cc(C(=O)Nc2ccc(C)c(S(=O)(=O)N3CCOCC3)c2)c2ccccc2n1 | -16.7%
Cc1cc2cc(CNC(=O)c3cccs3)ccc2[nH]1 | 1.16%
CC(C(=O)Nc1ccc(F)c(F)c1F)N1CCCCCC1 (configuration not stated) | 7.49%
COc1ccc(C#CCNCc2ccc(OC)cc2OC)cc1 | 12.6%
N#CCC[C@H]1CC[C@]2(CCCN(Cc3ccc(Cl)cc3)C2)O1 | 5.78%
COc1ccccc1C(=O)CSc1nnc(-c2ccccn2)n1-c1ccccc1 | -16.8%
COc1ccc(-n2c(SCC(=O)Nc3ccc4cn[nH]c4c3)nnc2-c2cccnc2)cc1 | 3.42%
CCCCCCCCCCOC(=O)C[N+](C)(C)CC1CCCCC1O (configuration not stated) | 19.3% (active)

Structure (SMILES) | inhibition
COc1ccc(C(=O)NN2C(=O)C3C(c4ccccc4)C=CC(c4ccccc4)C3C2=O)cc1 (configuration not stated) | -36.3%
Cc1cc(NCCc2c[nH]c3ccccc23)ccc1Oc1cccnc1 | 24.1% (active)
COc1ccc(C(=O)NNc2cc(C)nc(NNC(=O)c3ccc(OC)cc3)n2)cc1 | -3.83%
O=C(CN1CCCc2ccccc21)NCc1ccc(F)cc1 | 7.05%
CCOC(=O)CNC(=O)/C=C/c1c(Cl)cccc1Cl | -5.13%
CCOC(=O)[C@]12CCCC3=C1N(CCC3)C(=O)[C@@H](CC(=O)NCc1cccs1)C2 | -0.88%
COc1cccc(CNC(=O)C2CCN(S(=O)(=O)c3cccc4cccnc34)CC2)c1 | -1%
O=C(NNC(=S)Nc1ccc(F)cc1)[C@H]1C[C@@H]1c1ccccc1 | 24% (active)
CCCCC(=O)N[C@@H]1CC[C@@]23CCCN2C(=O)CCC[C@H]3[C@H]1C | 7.19%
O=C(CSc1nnc(-c2cccc(Cl)c2)n1Cc1ccco1)Nc1ccc(OCc2ccccc2)cc1 | -12.1%
CCOC(=O)NC(=O)/C(C#N)=C\c1ccccc1 | 22.2% (active)
COc1ccccc1CCNC(=O)C1CCN(c2nc(C)cc(C)n2)CC1 | -0.08%
CSc1ccc(C=Nn2c(-c3ccc(F)cc3)n[nH]c2=S)cc1 | 6.63%
O=C(OCC#CCSc1nnc(-c2ccco2)o1)c1ccc(F)cc1 | 1.02%
COc1cc(/C=C/C(=O)n2cnc3ccccc32)cc(OC)c1OC | 11.9%
CCOc1ccc(Br)cc1CSC(=N)N | 34.9% (active)
COC(=O)[C@]12C[C@H](CC(=O)N3CCOCC3)C(=O)N(Cc3ccc(Cl)cc3Cl)C1=C[C@H](COCc1ccccc1)O[C@@H]2C | -3.17%
O=C(CCS(=O)(=O)c1ccccc1)Nc1ccc(Cl)c(Cl)c1 | -9.24%
C[C@H](C(=O)N(C)c1ccccc1)[C@@H](O)c1ccc(Cl)cc1 | -2.63%
O=C(CC(=O)N/N=C\c1cccc(Cl)c1Cl)NCc1ccccc1 | -20.8%
COc1cccc(NC(C)=[N+](C)CCNS(=O)(=O)c2ccc(Cl)cc2)c1 | 22.1% (active)
C=C(C)C#CC(Cc1ccccc1)NCC1CC1 (configuration not stated) | 4.73%

Structure (SMILES) | inhibition
CC(=O)c1nnn(-c2ccc(Cl)cc2C#N)c1C | 21.4% (active)
CC(C)(C)c1ccc(C(=O)Nc2cc(Cl)c(Br)cc2C(=O)O)cc1 | -12.9%
Cc1cccc(NC(=S)NCCN(C2CCCCC2)C2CCCC2)c1 | 23.8% (active)
Cc1ccc(-c2csc(NNC(=O)c3ccccc3)n2)cc1 | 41.2% (active)
CCC(c1nnc(SCC(=O)NNC(=O)c2ccccc2)n1Cc1ccccc1)N(C)C (configuration not stated) | -0.56%
O=C(CSc1nc2ccccc2n1Cc1ccccc1Cl)N/N=C\c1c[nH]c2ccccc12 | -20.9%
C=CCn1c(SCC(=O)NC)nnc1C12CC3CC(CC(C3)C1)C2 | 0.19%
Cc1cccc(C)c1NC(=O)CN1C(=O)C(C)Oc2ccccc21 (configuration not stated) | 20.8% (active)
Cc1ccc2[nH]c(C(=O)O)c(NC(=O)c3ccccc3[N+](=O)[O-])c2c1 | -10.3%
CCCCn1c(=S)[nH]c2ccccc2c1=O | 25.3% (active)
C=C(C)C#CC(Cc1ccccc1)N(CC1CC1)/C(N)=N/C(=O)OCc1ccccc1 (configuration not stated) | 7.88%
CCOC(=O)NN1C(=O)c2ccccc2NC1c1cccc(O)c1 (configuration not stated) | -3.61%
COC(CNC(=O)[C@H](Cc1ccccc1)NC1(C(=O)NC2CCCCC2)CCCCC1)OC | -3.08%
C#CCCN([C@H](C(=O)OC)C(C)C)S(=O)(=O)c1ccc(F)cc1Br | 3.19%
Nn1c(SCC(=O)Nc2cccc3ccccc23)nnc1-c1cc(-c2ccc(F)cc2)n[nH]1 | -0.61%
CC(=O)N1CCN(c2ccccc2NC(=S)NC(=O)c2cc3ccccc3o2)CC1 | 3.86%
O=C(NN1C(=O)C2C3C=CC(C3)C2C1=O)c1ccco1 (configuration not stated) | 22.3% (active)
C=CCn1c(SCC(N)=O)nnc1-c1ccccc1OC | 6.66%
Cc1ccc(NC(=O)Cc2cccc(F)c2)c(S(=O)(=O)N2CCOCC2)c1 | -2.31%
COc1cccc2c1OCC1COc3c(c(=O)n(C)c(=O)n3C)C21 (configuration not stated) | 8%
CC(C)c1ccc(NC(=S)NC2CC3C=CC2C3)cc1 (configuration not stated) | 0.31%
COc1ccccc1OCC(=O)OCn1c(SC)nnc(C)c1=O | 21.3% (active)

Structure (SMILES) | inhibition
CCOC(=O)c1csc(NC(=O)Nc2cccc(OC)c2)n1 | -1.84%
COc1ccc(Cl)cc1C(=O)NNC(=O)c1nc2nc(C)cc(C)n2n1 | 5.45%
COC(=O)c1cccc(Cn2ccc3ccc(-c4ccc5ccn(C(=O)C6CCCCC6)c5c4)cc32)c1 | -3.82%
CC(NC(=O)COC(=O)Cn1cc(C(F)(F)F)ccc1=O)c1ccccc1 (configuration not stated) | 19.8% (active)
CN(C(=O)CSc1nnc(Nc2ccccc2)s1)C1CCS(=O)(=O)C1 (configuration not stated) | -0.8%
CCOc1ccc(-n2c(SCC(=O)Nc3cc(C)c(NC(=O)c4ccccc4)cc3OC)nnc2-c2cccc(Cl)c2)cc1 | 2%
Cc1nn(CCOc2ccccc2)c(=O)n1-c1ccccc1F | 3.1%
CC(C)CC(=O)NC(=S)NNC(=O)c1cccc([N+](=O)[O-])c1 | 24.2% (active)
O=C(CSc1nc2ccccc2n1Cc1ccccc1)NNC(=S)Nc1ccccc1 | 34.3% (active)
CC[C@]1(O)CC2CN(CCc3c([nH]c4ccccc34)[C@@](C(=O)OC)(c3cc4c(cc3OC)N(C=O)[C@H]3[C@@](O)(C(=O)OC)[C@H](OC(C)=O)[C@]5(CC)C=CCN6CC[C@]43[C@@H]65)C2)C1 (some centres not stated) | 13.5%
CC(NC(=O)COC(=O)C1CCN(S(=O)(=O)c2ccccc2C(F)(F)F)CC1)c1ccccc1 (configuration not stated) | -13.3%
CC(NC(=O)Cn1cc(C(F)(F)F)cc(Cl)c1=O)c1ccccc1 (configuration not stated) | 0.8%
N#Cc1ccccc1OC[C@@H](O)CN1CCC(C(O)(c2ccccc2)c2ccccc2)CC1 | -25.3%
Cc1ccccc1NC(=O)Cn1nnc(-c2ccccc2F)n1 | -6.88%
O=S1(=O)c2ccc(Br)cc2OC[C@@H](Cc2ccccc2)N1Cc1cn(Cc2ccco2)nn1 | -4.54%
O=C(CN1CCN(c2ccc(O)cc2)CC1)Nc1ccc(-c2ccccc2)cc1 | 2.26%
COc1cccc(N(C)C(=O)[C@@H](C)[C@@H](O)c2ccc3ccccc3c2)c1 | -10.3%
CC(=O)O[C@H]1c2ccccc2-c2ccccc2[C@@H]1OC(C)=O | 1.14%
CSC1=NN(c2ccccc2)CN(c2ccccc2)N1C | 21.7% (active)
Fc1ccccc1Cc1ccc(Cl)nn1 | 9.12%
CC(C)=C1C2CCC1C1C(=O)N(NC(=O)c3ccco3)C(=O)C21 (configuration not stated) | 0.15%
